Laboratory results from the supplement of paper PMC10338343.
± gives the standard deviation. Whole data set: some 5,500 sequences, median “pre-steady-state target cleavage rate” near 0.1, cut for the highest 2% near 0.64. What follows is part of a selection rich in the highest values, with near analogues and random picks from the rest.

Tested on: MIWI (PIWIL1) piRISC loaded with piRNA #2 (30 nt)
Assay: pre-steady-state target cleavage rate (min^-1); MIWI and MILI are mouse PIWI proteins and EfPiwi is from a freshwater sponge; tags in brackets are library labels; higher = faster piRNA-guided slicing of the target
Details: guide: piRNA #2 5'p-UUAGGUAACCCAGUAGAUCCAGAGGAAUUC; auxiliary factor: 500 nM mouse GTSF1
In short: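 In HEPES–potassium acetate buffer at 33 °C, […] transcribed, DNA-blocked target RNA library was mixed with 1 nM active affinity-purified piRISC carrying one synthetic guide, with or without 500 nM GTSF1 partner protein, for 0–8 or 0–960 min. Uncleaved targets were sequenced and normalised to depth and to weakly complementary targets; three trials were pooled and k3 was capped at 0.0001 min^-1. The pre-steady-state cleavage rate followed from a burst-and-steady-state fit.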

Row | Sequence | pre-steady-state target cleavage rate
1 | CUUUUCCUCACGAUCUACUGGGUUACCUAA | 0.635 ± 0.051
2 | GAAUUCCUCUGCAUCUACUGGGUUACCUAA | 0.421 ± 0.051
3 | CUUAAGCUCUGGAUCUACUGGCUUACCUAA | 0.0576 ± 0.012
4 | CAAUACGUCUGGAUCUACUGGGUUACCUAA | 0.494 ± 0.053
5 | CUUAACCUCUGGUUCUACUGGGUUACCUAA | 0.479 ± 0.042
6 | GAAUUCCUCUGGAACUACUGGGUUACCAAA | 0.233 ± 0.056
7 | CUAUUCCUCUGGAUCUUCUGGGUUACCUAA | 0.412 ± 0.054
8 | CAAAUCCUCUGGAUCUACUGGGUUACGUAA | 0.555 ± 0.064
9 | CUUAACCUCUGGAUCUACUGGUUACCUAA | 0.0564 ± 0.012
10 | CUUAUCCUCUCGAUGUACUGGGUUACCUAA | 0.498 ± 0.03
11 | GAAUACCUCUGGAUCUACUGGGUAACCUAA | 0.168 ± 0.035
12 | CAAUUCCUCUGGUUCUACUGGGUAACCUAA | 0.162 ± 0.032
13 | GAAUUCCUCUCGAUCUACUGGGUUAGCUAA | 0.237 ± 0.052
14 | CAAUUCCACUGGAUCUACUGCGUUACCUAA | 0.468 ± 0.067
15 | CAAUUCCUCUGCAUCUACUGCGUUACCUAA | 0.666 ± 0.058
16 | GAAAUCCUCUGGAUCUACUGGGUUACGUAA | 0.532 ± 0.058
17 | GAAUUCCUCUGGUUCUACUGGGUUACGUAA | 0.618 ± 0.035
18 | GAAUUCCUCUCGAUCUACUGGGUUACCAAA | 0.564 ± 0.067
19 | CAAUUCCUCUGGAUCUACUGGGAUACCUUA | 0.219 ± 0.046
20 | CAAUUCCUCAGGAUCUUCUGGGUUACCUAA | 0.485 ± 0.058
21 | CUUAUCCAUCUGGAUCUACUGGGUUACCUAA | 0.508 ± 0.051
22 | GAAUUCCUCUGGAUCUACUGUGGUUACCUAA | 0.00388 ± 0.0038
23 | CUUAACCUCUCGAUCUUCUGGGUUACCUAA | 0.47 ± 0.044
24 | CUUAUCCUCUGGAUCUACUGGGUUAACUAA | 0.407 ± 0.071
25 | CUUUUCCUCUGGAUCUACUGGGUUACCUAA [g2:g27:cont:t1A] | 0.408 ± 0.057

Row | Sequence | pre-steady-state target cleavage rate
26 | CAAUUCCUCUGGUCUACUGGGUUACCUAA | 0.369 ± 0.088
27 | CUUUACCUCUCGAUCUACUGGGUUACCUAA | 0.47 ± 0.033
28 | CUUUUCCUCUCGAUCUACUGGGUUACCUAA | 0.602 ± 0.04
29 | CUAUACCUCUGGAUCUACUGGGUUACGUAA | 0.674 ± 0.032
30 | GAAUUCCUCUGGCAUCUACUGGGUUACCUAA | 0.667 ± 0.17
31 | CAAUUCCUCUCGAUCUACAGGGUUACCUAA | 0.546 ± 0.038
32 | GAAUUCCUCUGGUUCUACUGGGUAACCUAA | 0.288 ± 0.063
33 | CUUAAGGAGUAGAUCUACUGGGUUACCUAA | 0.00567 ± 0.0048
34 | CUAUUCCUCUGGAUCUACUGGGUAACCUAA | 0.231 ± 0.042
35 | CUUAUCCUCUGGAUCUUCUGGGUUACGUAA | 0.45 ± 0.055
36 | GAAUUCCUCUGGAUCUACUGGGUUAACUAA | 0.674 ± 0.059
37 | GAAUUCCUCUGGAUCUACUGAGUUACCUAA | 0.67 ± 0.046
38 | CAAUUCCUCUGGAUCUACUGGGUUACGUAA | 0.598 ± 0.065
39 | CAAUUCCUCUCGAUCUACUGGGUUACCUAA | 0.822 ± 0.063
40 | CUAUUCCUCUGGAUGUACUGGGUUACCUUA | 0.403 ± 0.043
41 | CUAUUCCUCUCGAUCUUCUGGGUUACCUAA | 0.803 ± 0.07
42 | GAAUUCCUCUCGAUCAACUGGGUUACCUAA | 0.63 ± 0.051
43 | CAAUACCUCUGGAUCUACUGGGUUACGUAA | 0.567 ± 0.059
44 | CUAUUCCUCUCGGAUCUACUGGGUUACCUAA | 0.575 ± 0.089
45 | CAAUUCCUCUGGAUCUACUGAGGUUACCUAA | 0.00648 ± 0.0048
46 | GAAUUCCUCUGGAUCUUCUGGGAUACCUAA | 0.108 ± 0.018
47 | CUUUUCCUCUGAUCUACUGGGUUACCUAA | 0.304 ± 0.036
48 | CUAUUCCUGUGGAUCUACUGGCUUACCUAA | 0.0662 ± 0.017
49 | CUUAACCUCUCGUUCUACUGGGUUACCUAA | 0.401 ± 0.044
50 | CUUAAGGUGAGGAUCUACUGGGUUACCUAA | 0.0307 ± 0.01

Row | Sequence | pre-steady-state target cleavage rate
51 | GAAUUCCUCACGAUCUACUGGGUUACCUAA | 0.697 ± 0.051
52 | GAAUUCCUCUGGAUCUUCUGGGUUACCUAA | 0.274 ± 0.047
53 | GAAUUCCUCUUGGAUCUACUGGGUUACCUAA | 0.402 ± 0.042
54 | CUAUUCCACUGGAUCUACUGCGUUACCUAA | 0.542 ± 0.056
55 | CUUAUCCUCGUGGAUCUACUGGGUUACCUAA | 0.161 ± 0.032
56 | CUAUUCCUCACGAUCUACUGGGUUACCUAA | 0.659 ± 0.042
57 | CUAUUCCUCUGGAUCUACUGGAGUUACCUAA | 0.00422 ± 0.0041
58 | CUUAAGGAGUGGGAUCUACUGGGUUACCUAA | 0.0146 ± 0.0073
59 | CUAAUCCUCAGGAUCUACUGGGUUACCUAA | 0.55 ± 0.055
60 | CAAAUCCUCAGGAUCUACUGGGUUACCUAA | 0.754 ± 0.059
61 | CUUAUCCUCUGGAUUACUGGGUUACCUAA | 0.481 ± 0.04
62 | CUAUUCCUCUGGAUCUACUGGGUUACAUAA | 0.739 ± 0.051
63 | GAAUUCCACUGGAUCUACUGGGUUACGUAA | 0.803 ± 0.043
64 | CAAUUCCUCACCAUCUACUGGGUUACCUAA | 0.573 ± 0.069
65 | CUUAACCUCUGGAUCUACUCGGUUACCUUA | 0.052 ± 0.011
66 | CUUAUGCUCUGGAUCUACUGGGUUACCUAA | 0.124 ± 0.02
67 | CUUAUCCUCUCGUUCUACUGGGUUACCUAA | 0.41 ± 0.039
68 | GAAUUCCACUGGAUCUACUGCGUUACCUAA | 0.744 ± 0.063
69 | CAAUUCCUCUAGGAUCUACUGGGUUACCUAA | 0.434 ± 0.048
70 | CUUUUCCUCUGGAUCUACUGGGUUACCAUA | 0.437 ± 0.048
71 | CAAUUCCUUGGAUCUACUGGGUUACCUAA | 0.45 ± 0.061
72 | CUUAUCCUCUGGAUCUACUCGGUUACCUAA | 0.0981 ± 0.018
73 | CUUAACCUCUGGAUAUACUGGGUUACCUAA | 0.552 ± 0.042
74 | CAAUUCCUCAGGAUCUACUGGGUUACGUAA | 0.594 ± 0.058
75 | CAAUUCCUGUGGAUCUACAGGGUUACCUAA | 0.268 ± 0.036
